Calls of active or inactive are those of the source. Rule for the calls: active = hit-call score of the fitted dose curve at least 0.9, where 1 is the maximum; inactive = score below 0.9.

Test [1] is described as follows: ATG_M_61_CIS: Attagene CIS-FACTORIAL HepG2 Assay for M61 Transcription Factor (Internal Marker) (AID 2282937). The note with it: HepG2 Attagene CIS-FACTORIAL M61 internal marker reporter; actives raise or lower the signal. In a few lines:
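Background-control endpoint: HepG2 cells with cis-regulated reporter constructs, 24 h exposure, reporter mRNA detected via fluorescent primer extension and capillary electrophoresis; values from bidirectional fitting with DMSO baseline.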

A short description of test [2]: ATG_EGR_CIS: Attagene CIS-FACTORIAL HepG2 Assay for human Early Growth Response 1 (EGR1) (AID 2282938). The following applies: HepG2 Attagene CIS-FACTORIAL EGR reporter mRNA; actives raise or lower the signal. Put shortly: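 Endpoint derived by bidirectional fitting versus DMSO vehicle. Method: cis-promoter reporter units transfected into HepG2, 24 h dosing, RNA isolation, RT-PCR with 6-FAM primer extension and HpaI digestion, then capillary electrophoresis fluorescence detection.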

Test [3] can be described thus: ATG_M_19_CIS: Attagene CIS-FACTORIAL HepG2 Assay for M19 Transcription Factor (Internal Marker) (AID 2282939). The note with it: HepG2 Attagene CIS-FACTORIAL M19 internal marker reporter; actives raise or lower the signal. In a few lines: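 In this multiplexed cell assay, transiently transfected HepG2 reporter units report endogenous transcription-factor activity; after 24 hours of treatment, labelled reporter cDNA fragments are quantified by capillary electrophoresis and fitted bidirectionally against DMSO.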

The nature of test [4]: ATG_ERE_CIS: Attagene CIS-FACTORIAL HepG2 Assay for Estrogen Response Element (ERE) (AID 2282940). The note with it: HepG2 ERE cis-reporter, Attagene RNA transcript; actives raise or lower the signal. In a few lines:
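Measuring endogenous transcription factor output, the assay doses transfected HepG2 cells for 24 hours and quantifies reporter transcripts by fluorescent RT-PCR and capillary electrophoresis, with DMSO as baseline.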

Test [5] can be described thus: ATG_Ets_CIS: Attagene CIS-FACTORIAL HepG2 Assay for human Erythroblast Transformation Specific (ETS) (AID 2282941). The following applies: HepG2 ETS cis-reporter transcription, actives raise or lower the signal. Put shortly:
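Bidirectional fit versus DMSO of reporter mRNA signal, detected by RT-PCR and capillary electrophoresis in HepG2 cells transiently transfected with cis-element reporters and dosed 24 h.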

Test [6] concerns the target Hepatocyte nuclear factor 3-beta (Homo sapiens) (UniProt Q9Y261). Put plainly: ATG_FoxA2_CIS: Attagene CIS-FACTORIAL HepG2 Assay for human Forkhead box A2 (FOXA2) (AID 2282942). The note with it: HepG2 cis-reporter transcription factor activity, 24 h; actives raise or lower the signal. Put shortly: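 Measured: reporter mRNA induction or loss in HepG2 transiently carrying multiple cis-regulated reporter units, 24 h after dosing. Quantified by RT-PCR plus capillary electrophoresis, normalised to DMSO.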

A short description of test [7]: ATG_FoxO_CIS: Attagene CIS-FACTORIAL HepG2 Assay for human Forkhead box O (FoxO) (AID 2282943). The note with it: HepG2 Attagene cis-reporter, FoxO element, mRNA; actives raise or lower the signal. Put shortly: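 HepG2 cells transiently transfected with cis-element-driven reporter units report endogenous FoxO activity. After 24 h chemical exposure, reporter mRNA quantified by RT-PCR, fluorescent labeling, HpaI digestion and capillary electrophoresis; bidirectional fit versus DMSO.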

Test [8] can be described thus: ATG_GLI_CIS: Attagene CIS-FACTORIAL HepG2 Assay for human Zinc Finger Protein GLI1 (AID 2282945). The note with it: HepG2, Attagene cis-factorial reporter mRNA, GLI element; actives raise or lower the signal. In a few lines: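 Transiently transfected HepG2 cells report endogenous transcription factor activity via cis-element-driven reporter units. After 24 h compound exposure, reporter mRNA was measured by RT-PCR with capillary electrophoresis; bidirectional fitting against DMSO baseline.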

Test [9] deals with Bile acid receptor (Homo sapiens) (UniProt Q96RI1). Put plainly: ATG_IR1_CIS: Attagene CIS-FACTORIAL HepG2 Assay for human Nuclear Receptor Subfamily 1 Group H Member 4 (NR1H4), IR1 submotif (AID 2282946). The note with it: IR1 reporter transcription, actives raise or lower the signal. In a few lines: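 Fluorescence of capillary-separated, HpaI-digested RT-PCR reporter products gave IR1-element mRNA induction in HepG2 cells 24 h after dosing. Endogenous transcription factors drove the cis-regulated reporters; activity was fitted bidirectionally against DMSO.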
Bile acid receptor (Homo sapiens), sequence (Q96RI1 whole entry, looked up): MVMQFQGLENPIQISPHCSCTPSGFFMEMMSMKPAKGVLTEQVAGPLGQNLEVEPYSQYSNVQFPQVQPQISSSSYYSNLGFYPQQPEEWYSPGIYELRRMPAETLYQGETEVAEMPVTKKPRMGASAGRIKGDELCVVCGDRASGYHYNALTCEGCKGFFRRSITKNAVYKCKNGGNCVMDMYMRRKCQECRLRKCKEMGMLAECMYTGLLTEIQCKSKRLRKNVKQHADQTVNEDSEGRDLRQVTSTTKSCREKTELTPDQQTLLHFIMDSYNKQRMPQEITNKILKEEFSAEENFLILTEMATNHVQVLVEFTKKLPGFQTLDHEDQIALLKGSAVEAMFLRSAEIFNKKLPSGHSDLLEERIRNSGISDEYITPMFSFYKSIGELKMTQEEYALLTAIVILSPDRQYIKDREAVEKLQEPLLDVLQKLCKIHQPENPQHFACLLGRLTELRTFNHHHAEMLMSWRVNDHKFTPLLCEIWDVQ

The nature of test [10]: ATG_GRE_CIS: Attagene CIS-FACTORIAL HepG2 Assay for human Glucocorticoid Response Elements (GRE) (AID 2282947). The note with it: HepG2 GRE cis-reporter, Attagene multiplex mRNA; actives raise or lower the signal. Put shortly:
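Fluorescence intensity of reporter-specific cDNA fragments, separated by capillary electrophoresis, provides the signal. Constructs carry cis-regulating promoters in transiently transfected HepG2 liver cells; 24 h incubation; fitting is bidirectional against DMSO.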

Test [11] can be described thus: ATG_ISRE_CIS: Attagene CIS-FACTORIAL HepG2 Assay for human Interferon Regulatory Factor 1 (IRF1) binding to an Interferon-Stimulated Response Element (ISRE) (AID 2282948). The following applies: HepG2 ISRE cis-reporter (Attagene), mRNA transcription readout; actives raise or lower the signal. In a few lines: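 Uses HepG2 liver cells transfected with cis-regulated reporters and measures mRNA 24 h post-dosing through RT-PCR, primer-extension labelling and capillary electrophoresis, with DMSO as negative control.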

Test [12] in a line: ATG_M_32_CIS: Attagene CIS-FACTORIAL HepG2 Assay for M32 Transcription Factor (Internal Marker) (AID 2282949).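 Note: background control marker of the multiplexed CIS panel rather than a real target.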 The note with it: HepG2 Attagene cis-factorial M32 reporter, mRNA; actives raise or lower the signal. In a few lines:
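HepG2 transfectants (cis-regulated reporter transcription units) dosed 24 h. Reporter mRNA by RT-PCR plus CE, analysed as gain or loss relative to DMSO.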

A short description of test [13]: ATG_M_06_CIS: Attagene CIS-FACTORIAL HepG2 Assay for M06 Transcription Factor (Internal Marker) (AID 2282950). The following applies: HepG2 Attagene CIS-FACTORIAL M06 internal marker reporter; actives raise or lower the signal. In a few lines:
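One of many multiplexed endpoints: HepG2 reporter mRNA after 24 h dosing, detected by RT-PCR and capillary electrophoresis fluorescence; gain or loss of signal analysed against DMSO.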

The target of test [14] is Hypoxia-inducible factor 1-alpha (Homo sapiens) (UniProt Q16665). Put plainly: ATG_HIF1a_CIS: Attagene CIS-FACTORIAL HepG2 Assay for human Hypoxia Inducible Factor 1 (HIF1A) (AID 2282951). The following applies: HepG2 Attagene cis-factorial HIF1a reporter transcription; actives raise or lower the signal. Put shortly: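 Dosed 24 h, transfected HepG2 cells yielded total RNA whose reporter transcripts were RT-PCR-amplified and sized by capillary electrophoresis using fluorescent labelling; DMSO defined baseline, with gain and loss of signal both fitted.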
Hypoxia-inducible factor 1-alpha (Homo sapiens), sequence (Q16665 whole entry, looked up): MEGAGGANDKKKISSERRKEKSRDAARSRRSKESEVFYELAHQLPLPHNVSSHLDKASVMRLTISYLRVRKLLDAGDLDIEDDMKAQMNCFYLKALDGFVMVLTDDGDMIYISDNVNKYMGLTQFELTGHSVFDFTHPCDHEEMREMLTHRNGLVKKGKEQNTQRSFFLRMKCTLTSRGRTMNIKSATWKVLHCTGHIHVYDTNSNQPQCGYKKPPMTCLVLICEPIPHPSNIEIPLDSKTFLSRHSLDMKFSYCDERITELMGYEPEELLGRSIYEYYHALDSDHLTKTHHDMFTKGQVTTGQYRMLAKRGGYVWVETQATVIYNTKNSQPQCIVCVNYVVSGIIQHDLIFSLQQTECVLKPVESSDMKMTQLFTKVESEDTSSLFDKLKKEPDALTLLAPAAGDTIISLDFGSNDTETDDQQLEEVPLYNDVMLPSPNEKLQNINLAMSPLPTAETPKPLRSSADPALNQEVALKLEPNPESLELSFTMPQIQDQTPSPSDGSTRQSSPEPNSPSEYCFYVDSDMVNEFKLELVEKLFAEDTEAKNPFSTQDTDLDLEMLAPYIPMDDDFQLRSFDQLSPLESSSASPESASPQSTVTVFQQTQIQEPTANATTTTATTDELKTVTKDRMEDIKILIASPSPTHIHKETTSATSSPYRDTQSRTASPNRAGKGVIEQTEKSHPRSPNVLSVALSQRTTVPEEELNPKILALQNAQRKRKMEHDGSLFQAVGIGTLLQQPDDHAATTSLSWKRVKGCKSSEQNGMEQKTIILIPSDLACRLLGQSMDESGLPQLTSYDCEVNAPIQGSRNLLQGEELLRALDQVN

Test [15] has as its target Hepatocyte nuclear factor 6 (Homo sapiens) (UniProt Q9UBC0). Put plainly: ATG_HNF6_CIS: Attagene CIS-FACTORIAL HepG2 Assay for human Hepatocyte Nuclear Factor 6 (HNF6) (AID 2282952). The note with it: HepG2 Attagene cis-factorial HNF6 reporter transcription; actives raise or lower the signal. Put shortly:
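First, HepG2 cells were transfected with the multiplexed cis reporter library and dosed with chemical for 24 h. Next, RNA was reverse-transcribed, PCR-amplified and fluorescently labelled. Finally, HpaI-digested fragments were read by capillary electrophoresis.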

Test [16] deals with Heat shock factor protein 1 (Homo sapiens) (UniProt Q00613). The experiment in a line: ATG_HSE_CIS: Attagene CIS-FACTORIAL HepG2 Assay for human Heat Shock Transcription Factor 1 (HSE) (AID 2282953). The following applies: HepG2 HSE cis-reporter, Attagene RNA transcription; actives raise or lower the signal. In a few lines:
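Using HepG2 with transfected cis-driven reporter constructs, compound effects on endogenous factor activity are scored as reporter mRNA change at 24 h. Detection: RT-PCR, HpaI digestion, capillary electrophoresis; bidirectional fitting to DMSO.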

The nature of test [17]: ATG_MRE_CIS: Attagene CIS-FACTORIAL HepG2 Assay for human Metal Responsive Element (MRE) (AID 2282954). The note with it: HepG2 MRE cis-reporter transcription, Attagene multiplex; actives raise or lower the signal. In a few lines: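 Measured here is mRNA induction from an MRE cis-element reporter in HepG2 after 24 h, quantified by fluorescence of labelled RT-PCR products on capillary electrophoresis; gain- and loss-of-signal fits use DMSO as baseline.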

A short description of test [18]: ATG_GATA_CIS: Attagene CIS-FACTORIAL HepG2 Assay for human GATA Binding Protein (AID 2282944). The following applies: HepG2 GATA cis-element reporter, Attagene multiplex mRNA; actives raise or lower the signal. Put shortly:
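Measures endogenous transcription factor-driven reporter mRNA in HepG2 cells transiently carrying cis-regulated constructs. 24 h dosing; RNA via oligo(dT) reverse transcription, PCR, HpaI digestion, capillary electrophoresis; fitted relative to DMSO.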

Test [19] can be described thus: ATG_PBREM_CIS: Attagene CIS-FACTORIAL HepG2 Assay for human Phenobarbital-responsive Enhancer Module (PBREM) (AID 2282955). The following applies: HepG2 PBREM cis-reporter, Attagene multiplexed transcription; actives raise or lower the signal. In a few lines:
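Transfected liver-derived HepG2 cells exposed 24 h; PBREM reporter transcript quantified via RT-PCR and capillary electrophoresis, with activity in either direction referenced to DMSO.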

Heat shock factor protein 1 (Homo sapiens), sequence (Q00613 whole entry, looked up): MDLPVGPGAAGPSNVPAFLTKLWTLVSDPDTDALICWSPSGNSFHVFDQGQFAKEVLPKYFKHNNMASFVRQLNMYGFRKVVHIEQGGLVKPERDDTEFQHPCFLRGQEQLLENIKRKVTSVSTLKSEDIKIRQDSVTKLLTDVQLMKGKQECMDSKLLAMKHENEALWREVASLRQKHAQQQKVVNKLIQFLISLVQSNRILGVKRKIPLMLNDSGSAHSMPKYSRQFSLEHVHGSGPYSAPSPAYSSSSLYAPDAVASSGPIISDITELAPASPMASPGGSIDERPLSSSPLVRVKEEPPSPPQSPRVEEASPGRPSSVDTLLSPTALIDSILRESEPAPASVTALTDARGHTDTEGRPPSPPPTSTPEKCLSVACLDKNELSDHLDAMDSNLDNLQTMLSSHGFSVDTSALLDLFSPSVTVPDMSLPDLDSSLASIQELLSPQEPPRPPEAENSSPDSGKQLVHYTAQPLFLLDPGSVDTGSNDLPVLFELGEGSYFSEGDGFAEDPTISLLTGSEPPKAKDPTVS
Hepatocyte nuclear factor 3-beta (Homo sapiens), sequence (Q9Y261 whole entry, looked up): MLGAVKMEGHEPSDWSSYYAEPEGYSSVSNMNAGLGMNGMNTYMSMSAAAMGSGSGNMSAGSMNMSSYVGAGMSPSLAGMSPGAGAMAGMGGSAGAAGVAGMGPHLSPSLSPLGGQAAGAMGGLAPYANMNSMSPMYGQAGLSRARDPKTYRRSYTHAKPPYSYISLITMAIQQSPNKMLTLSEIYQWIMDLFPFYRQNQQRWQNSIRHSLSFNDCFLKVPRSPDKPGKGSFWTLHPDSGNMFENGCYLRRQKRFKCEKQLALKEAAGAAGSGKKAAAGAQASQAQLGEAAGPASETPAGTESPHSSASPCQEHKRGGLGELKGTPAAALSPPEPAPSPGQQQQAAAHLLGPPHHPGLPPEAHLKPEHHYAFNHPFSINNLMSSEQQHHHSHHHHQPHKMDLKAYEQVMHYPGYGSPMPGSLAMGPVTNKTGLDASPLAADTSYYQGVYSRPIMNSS
Hepatocyte nuclear factor 6 (Homo sapiens), sequence (Q9UBC0 whole entry, looked up, the tested form may be a part): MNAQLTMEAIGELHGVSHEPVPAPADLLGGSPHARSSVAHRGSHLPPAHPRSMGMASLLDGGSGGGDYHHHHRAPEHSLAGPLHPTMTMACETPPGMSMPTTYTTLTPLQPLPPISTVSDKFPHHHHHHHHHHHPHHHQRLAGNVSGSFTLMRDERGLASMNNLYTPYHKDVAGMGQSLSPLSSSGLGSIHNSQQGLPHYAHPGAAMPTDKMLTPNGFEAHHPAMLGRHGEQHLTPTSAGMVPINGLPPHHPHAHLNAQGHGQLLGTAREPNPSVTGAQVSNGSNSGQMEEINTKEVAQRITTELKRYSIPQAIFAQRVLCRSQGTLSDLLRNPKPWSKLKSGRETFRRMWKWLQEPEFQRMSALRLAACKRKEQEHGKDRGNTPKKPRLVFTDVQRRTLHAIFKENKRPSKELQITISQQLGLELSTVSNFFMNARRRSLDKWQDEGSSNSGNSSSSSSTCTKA

`CC=CC(F)(F)C(F)(F)C(F)(F)F`: the call in [1], in test [2], in test [3], in [4], in test [5] and in test [6] was inactive. Also, the outcome in test [7], in [8], in test [9], in [10], in test [11] and in test [12] was inactive. Further, the result in test [13], in test [14], in test [15], in test [16] and in test [17] was inactive.

For the molecule `CC/C=C\CCOC(=O)CCCCC`, the result in [1], in test [2], in test [3], in [4], in [5] and in test [6] was inactive. Moreover, the molecule was called inactive in test [7], in [18], in [8], in test [11], in test [13] and in test [14]. The outcome in test [15], in [16] and in test [17] was inactive.

`NCCCN1CCN(CCCN)CC1`: the molecule was classed as inactive in test [1], in test [2], in [3], in [4], in test [5] and in [6]. For the same molecule, the outcome in test [7], in [18], in test [8], in test [10], in test [11] and in test [12] was inactive. In addition, the outcome in test [13], in [14], in test [15], in test [16], in test [17] and in test [19] was inactive.

One may read the AC50 as the concentration giving half of the maximal activity seen. Consider `CC1=Nc2ccc3ccccc3c2C1(C)C`, for which the result in test [1], in test [2], in test [3], in [5], in test [6] and in test [7] was inactive. The outcome in [18], in test [8], in [9], in [11], in test [13] and in [14] was inactive. For the same molecule, the call in test [15] was inactive. Further, the AC50 in [16] is 147 µM (active); in test [17] it was 100 µM (active).

In the case of `CCOC(=O)CC`, the molecule was classed as inactive in [1], in test [2], in [3], in [4], in test [5] and in test [6]. Moreover, the result in test [7], in test [8], in test [9], in test [11], in test [12] and in test [13] was inactive. Further, the molecule was classed as inactive in test [14], in test [15], in test [16], in test [17] and in test [19].

The values above are taken from PubChem BioAssay (EPA / NIEHS).
